# Laboratory results reported in the supplement of paper PMC11577813, “Eurasian spruce bark beetle detects lanierone using a highly expressed specialist odorant receptor, present in several functional sensillum types” (BMC Biology, 2024).
# ± gives the standard deviation of the averaged measurements.
# System: (+)-trans-4-thujanol A-neuron OSN class
# Assay: net action potential response of A-neuron (blank-subtracted) (spikes/s (Hz)); higher = stronger excitation
# Conditions: 10 µg on filter paper; neuron: A neuron (large spike amplitude)
# Procedure: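 Single sensillum recordings from antennal olfactory sensilla of live adult Ips typographus. Each compound was 10 µg in paraffin oil on filter paper, delivered as a 0.5 s puff. Net response = spikes in the first 0.5 s of response minus the 0.5 s pre-stimulus count, doubled to give Hz, with blank response subtracted. Values are for the large-spike A-neuron class of each of seven sensillum types that co-house the lanierone B-neuron; N = 1-4 sensilla, averaged.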
row,Compound,net action potential response
1,C=CCc1ccc(OC)cc1 [Estragole],1 ± 2
2,O=Cc1ccccc1 [Benzaldehyde],-0.5 ± 1.9
3,Cc1ccccc1 [Toluene],0.5 ± 2.5
